Experimental data from article PMC7862700, “An all-to-all approach to the identification of sequence-specific readers for epigenetic DNA modifications on cytosine”.

How the values were obtained:
Test in all cases: DAPPL (digital affinity profiling via proximity ligation, sequencing); 10 mM Tris-HCl pH 7.5, 50 mM NaCl, 1 mM DTT, 4% glycerol, room temperature, 30 min; GST-TFs on glutathione beads, 16-mer random dsDNA library, 0.1% formaldehyde crosslink after washing; high values mean tight binding
ELK1 = biological target: T1, ELK1 (Homo sapiens, UniProt P19419 1-428); conditions: protein: recombinant; tags: N-terminal GST; dsDNA, one strand shown
T1 sequence: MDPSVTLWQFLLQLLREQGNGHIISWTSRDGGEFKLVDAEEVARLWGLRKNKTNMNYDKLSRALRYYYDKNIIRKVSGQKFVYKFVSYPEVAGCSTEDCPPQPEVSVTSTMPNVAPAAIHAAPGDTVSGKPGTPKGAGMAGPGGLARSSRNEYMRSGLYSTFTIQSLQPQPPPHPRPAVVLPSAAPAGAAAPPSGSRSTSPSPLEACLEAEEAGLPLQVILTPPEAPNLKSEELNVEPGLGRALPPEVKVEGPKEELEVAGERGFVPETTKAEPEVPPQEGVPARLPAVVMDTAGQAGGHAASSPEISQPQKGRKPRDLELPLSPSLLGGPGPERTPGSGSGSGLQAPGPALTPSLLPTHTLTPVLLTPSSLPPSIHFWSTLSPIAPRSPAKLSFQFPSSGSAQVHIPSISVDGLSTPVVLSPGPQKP
Summary of the method: (§1)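 After expression in yeast as GST fusions, human transcription factors were bound to glutathione beads, DNA-barcoded and mixed with a tag-only sample. The pools were incubated with 200 nmole of a 16-mer random double-stranded DNA library in Tris/NaCl/DTT/glycerol buffer (30 min, room temperature), washed and crosslinked with 0.1% formaldehyde. Proximity ligation with BsaI/T4 ligase ran for 1 h at 37 °C, before PCR amplification and sequencing on an Illumina NextSeq500. Binding signal is a hexamer's read frequency for a factor divided by its frequency for the tag-only sample.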

GABPA = biological target: T2, GABPA (Homo sapiens, UniProt Q06546 1-454); conditions: protein: recombinant; tags: N-terminal GST; dsDNA, one strand shown
T2 sequence: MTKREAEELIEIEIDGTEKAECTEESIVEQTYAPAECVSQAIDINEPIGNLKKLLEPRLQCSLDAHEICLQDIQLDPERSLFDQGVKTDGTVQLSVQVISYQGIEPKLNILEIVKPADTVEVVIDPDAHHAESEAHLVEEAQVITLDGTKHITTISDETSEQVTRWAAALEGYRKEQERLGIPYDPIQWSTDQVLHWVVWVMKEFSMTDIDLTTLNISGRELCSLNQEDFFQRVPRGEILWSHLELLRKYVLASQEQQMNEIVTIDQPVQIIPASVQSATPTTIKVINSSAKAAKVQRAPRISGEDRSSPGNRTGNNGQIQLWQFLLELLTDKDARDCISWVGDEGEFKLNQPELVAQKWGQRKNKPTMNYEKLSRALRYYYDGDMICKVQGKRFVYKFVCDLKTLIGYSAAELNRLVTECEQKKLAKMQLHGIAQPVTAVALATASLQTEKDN
Summary of the method: as §1

ELF1 = ELF1 (Homo sapiens, UniProt P32519 1-619); conditions: protein: recombinant; tags: N-terminal GST; dsDNA, one strand shown
Chain of ELF1 (P32519 whole entry): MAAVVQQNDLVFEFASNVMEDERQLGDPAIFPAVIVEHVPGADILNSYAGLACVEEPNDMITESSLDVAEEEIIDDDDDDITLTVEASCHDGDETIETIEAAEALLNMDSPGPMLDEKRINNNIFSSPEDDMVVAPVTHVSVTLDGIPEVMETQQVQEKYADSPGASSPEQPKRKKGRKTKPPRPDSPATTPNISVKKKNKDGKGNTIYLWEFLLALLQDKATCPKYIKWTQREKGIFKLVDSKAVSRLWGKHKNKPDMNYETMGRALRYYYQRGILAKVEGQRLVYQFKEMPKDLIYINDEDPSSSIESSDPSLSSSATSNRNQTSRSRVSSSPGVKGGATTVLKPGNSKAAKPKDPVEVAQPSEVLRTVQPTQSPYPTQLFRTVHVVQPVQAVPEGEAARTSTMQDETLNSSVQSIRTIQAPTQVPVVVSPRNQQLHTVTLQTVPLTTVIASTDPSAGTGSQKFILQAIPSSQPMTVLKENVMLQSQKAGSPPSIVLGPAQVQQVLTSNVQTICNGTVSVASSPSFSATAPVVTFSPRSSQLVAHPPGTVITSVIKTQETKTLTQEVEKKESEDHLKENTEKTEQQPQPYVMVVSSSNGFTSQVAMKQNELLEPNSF
Summary of the method: as §1

EHF = biological target: T3, EHF (Homo sapiens, UniProt Q9NZC4 1-300); conditions: protein: recombinant; tags: N-terminal GST; dsDNA, one strand shown
T3 sequence: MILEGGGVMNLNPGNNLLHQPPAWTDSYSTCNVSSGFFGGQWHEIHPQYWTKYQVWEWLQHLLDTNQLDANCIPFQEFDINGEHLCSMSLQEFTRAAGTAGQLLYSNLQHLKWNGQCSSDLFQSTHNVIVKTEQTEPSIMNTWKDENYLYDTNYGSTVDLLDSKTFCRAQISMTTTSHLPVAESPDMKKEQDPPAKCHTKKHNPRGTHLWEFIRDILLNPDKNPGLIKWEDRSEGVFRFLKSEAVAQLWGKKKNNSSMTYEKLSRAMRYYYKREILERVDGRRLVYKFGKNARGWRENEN
Summary of the method: as §1

SPIB = SPIB (Homo sapiens, UniProt Q01892 1-262); conditions: protein: recombinant; tags: N-terminal GST; dsDNA, one strand shown
Chain of SPIB (Q01892 whole entry): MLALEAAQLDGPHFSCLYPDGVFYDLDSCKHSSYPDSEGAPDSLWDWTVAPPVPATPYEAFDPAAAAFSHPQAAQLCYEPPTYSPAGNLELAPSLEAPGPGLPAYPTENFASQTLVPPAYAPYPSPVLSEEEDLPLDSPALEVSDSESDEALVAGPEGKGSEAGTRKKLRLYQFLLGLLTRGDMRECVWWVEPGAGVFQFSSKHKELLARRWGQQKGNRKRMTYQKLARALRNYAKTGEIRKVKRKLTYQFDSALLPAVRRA
Summary of the method: as §1

ELK3 = biological target: T4, ELK3 (Homo sapiens, UniProt P41970 1-407); conditions: protein: recombinant; tags: N-terminal GST; dsDNA, one strand shown
T4 sequence: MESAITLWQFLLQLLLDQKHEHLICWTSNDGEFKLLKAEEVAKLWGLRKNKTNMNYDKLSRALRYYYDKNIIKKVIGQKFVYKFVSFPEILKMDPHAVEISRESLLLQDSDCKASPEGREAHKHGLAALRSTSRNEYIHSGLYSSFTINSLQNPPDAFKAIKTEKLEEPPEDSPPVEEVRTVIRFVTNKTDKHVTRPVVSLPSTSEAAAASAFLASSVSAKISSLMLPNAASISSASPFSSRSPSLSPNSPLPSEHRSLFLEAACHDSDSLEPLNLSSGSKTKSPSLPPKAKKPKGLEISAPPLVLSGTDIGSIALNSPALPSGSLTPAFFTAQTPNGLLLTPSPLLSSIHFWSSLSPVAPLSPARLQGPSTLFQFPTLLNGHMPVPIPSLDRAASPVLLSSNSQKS
Summary of the method: as §1

HSF1 = HSF1 (Homo sapiens, UniProt Q00613 1-529); conditions: protein: recombinant; tags: N-terminal GST; chain copies: 3; dsDNA, one strand shown
Chain of HSF1 (Q00613 whole entry): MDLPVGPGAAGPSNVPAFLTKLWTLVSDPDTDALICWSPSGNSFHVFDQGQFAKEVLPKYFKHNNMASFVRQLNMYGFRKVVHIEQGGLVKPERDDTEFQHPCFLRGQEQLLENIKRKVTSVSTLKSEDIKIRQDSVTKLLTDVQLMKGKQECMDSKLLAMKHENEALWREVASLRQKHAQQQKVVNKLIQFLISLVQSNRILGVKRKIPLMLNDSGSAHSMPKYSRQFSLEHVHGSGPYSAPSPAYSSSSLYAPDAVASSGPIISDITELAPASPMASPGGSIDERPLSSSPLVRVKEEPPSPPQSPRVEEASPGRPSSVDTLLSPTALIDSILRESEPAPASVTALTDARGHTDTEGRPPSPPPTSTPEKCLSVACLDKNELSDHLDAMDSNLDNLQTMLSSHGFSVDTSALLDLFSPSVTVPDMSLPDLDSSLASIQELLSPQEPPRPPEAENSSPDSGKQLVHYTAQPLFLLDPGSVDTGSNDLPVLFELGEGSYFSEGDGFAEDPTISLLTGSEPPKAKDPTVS
Summary of the method: as §1

SPIC = biological target: T5, SPIC (Homo sapiens, UniProt Q8N5J4 1-248); conditions: protein: recombinant; tags: N-terminal GST; dsDNA, one strand shown
T5 sequence: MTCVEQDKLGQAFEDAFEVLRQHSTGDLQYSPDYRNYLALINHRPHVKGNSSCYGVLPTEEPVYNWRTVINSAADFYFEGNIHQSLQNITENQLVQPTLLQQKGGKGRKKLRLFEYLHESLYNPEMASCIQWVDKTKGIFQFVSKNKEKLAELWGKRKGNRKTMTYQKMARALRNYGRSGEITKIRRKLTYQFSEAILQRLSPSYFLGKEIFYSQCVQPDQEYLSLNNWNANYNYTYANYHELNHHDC
Summary of the method: as §1

ELF4 = ELF4 (Homo sapiens, UniProt Q99607 1-663); conditions: protein: recombinant; tags: N-terminal GST; dsDNA, one strand shown
Chain of ELF4 (Q99607 whole entry): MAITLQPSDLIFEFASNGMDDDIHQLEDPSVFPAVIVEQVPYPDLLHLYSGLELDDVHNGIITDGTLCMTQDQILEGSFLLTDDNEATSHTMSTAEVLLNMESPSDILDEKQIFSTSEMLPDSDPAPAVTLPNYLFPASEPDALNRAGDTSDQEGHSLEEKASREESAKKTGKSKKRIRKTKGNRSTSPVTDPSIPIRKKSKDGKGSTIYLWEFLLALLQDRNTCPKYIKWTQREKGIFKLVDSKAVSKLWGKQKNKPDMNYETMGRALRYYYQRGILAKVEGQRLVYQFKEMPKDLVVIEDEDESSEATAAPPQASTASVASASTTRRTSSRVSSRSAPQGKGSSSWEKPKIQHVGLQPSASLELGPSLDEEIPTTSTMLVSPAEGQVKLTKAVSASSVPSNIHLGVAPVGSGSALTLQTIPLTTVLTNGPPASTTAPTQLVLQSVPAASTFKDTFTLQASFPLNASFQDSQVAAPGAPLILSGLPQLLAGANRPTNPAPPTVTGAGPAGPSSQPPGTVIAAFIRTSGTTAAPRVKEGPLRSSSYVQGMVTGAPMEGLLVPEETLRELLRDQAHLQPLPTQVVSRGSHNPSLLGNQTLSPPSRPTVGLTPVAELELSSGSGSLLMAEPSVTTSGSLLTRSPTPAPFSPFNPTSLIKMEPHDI
Summary of the method: as §1

ELF3 = biological target: T6, ELF3 (Homo sapiens, UniProt P78545 1-371); conditions: protein: recombinant; tags: N-terminal GST; dsDNA, one strand shown
T6 sequence: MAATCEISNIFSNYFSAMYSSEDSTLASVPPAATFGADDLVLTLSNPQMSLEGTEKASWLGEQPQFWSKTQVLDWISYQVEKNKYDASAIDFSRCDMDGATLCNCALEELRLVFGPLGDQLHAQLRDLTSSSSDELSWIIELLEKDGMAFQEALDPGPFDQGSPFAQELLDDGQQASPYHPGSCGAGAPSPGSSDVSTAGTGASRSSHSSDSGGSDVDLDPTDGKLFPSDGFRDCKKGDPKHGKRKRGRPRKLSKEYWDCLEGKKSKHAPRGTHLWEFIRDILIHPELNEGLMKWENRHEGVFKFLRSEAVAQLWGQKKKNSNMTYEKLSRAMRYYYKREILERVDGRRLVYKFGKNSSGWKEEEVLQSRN
Summary of the method: as §1

ERF = biological target: T7, ERF (Homo sapiens, UniProt P50548 1-548); conditions: protein: recombinant; tags: N-terminal GST; dsDNA, one strand shown
T7 sequence: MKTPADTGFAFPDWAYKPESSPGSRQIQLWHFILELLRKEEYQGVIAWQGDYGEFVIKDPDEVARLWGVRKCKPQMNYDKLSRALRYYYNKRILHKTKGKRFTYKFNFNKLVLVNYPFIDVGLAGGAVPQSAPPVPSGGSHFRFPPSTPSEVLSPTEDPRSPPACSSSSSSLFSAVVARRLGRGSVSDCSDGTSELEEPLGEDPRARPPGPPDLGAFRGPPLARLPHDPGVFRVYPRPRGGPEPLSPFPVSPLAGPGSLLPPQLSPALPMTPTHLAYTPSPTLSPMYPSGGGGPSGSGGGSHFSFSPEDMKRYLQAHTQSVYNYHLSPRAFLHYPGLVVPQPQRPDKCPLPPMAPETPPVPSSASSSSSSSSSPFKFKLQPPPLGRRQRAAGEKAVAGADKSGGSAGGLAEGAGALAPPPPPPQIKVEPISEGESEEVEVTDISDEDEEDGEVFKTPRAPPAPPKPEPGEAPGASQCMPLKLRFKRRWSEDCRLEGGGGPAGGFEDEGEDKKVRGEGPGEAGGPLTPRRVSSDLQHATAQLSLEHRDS
Summary of the method: as §1

ETS2 = biological target: T8, ETS2 (Homo sapiens, UniProt P15036 1-469); conditions: protein: recombinant; tags: N-terminal GST; dsDNA, one strand shown
T8 sequence: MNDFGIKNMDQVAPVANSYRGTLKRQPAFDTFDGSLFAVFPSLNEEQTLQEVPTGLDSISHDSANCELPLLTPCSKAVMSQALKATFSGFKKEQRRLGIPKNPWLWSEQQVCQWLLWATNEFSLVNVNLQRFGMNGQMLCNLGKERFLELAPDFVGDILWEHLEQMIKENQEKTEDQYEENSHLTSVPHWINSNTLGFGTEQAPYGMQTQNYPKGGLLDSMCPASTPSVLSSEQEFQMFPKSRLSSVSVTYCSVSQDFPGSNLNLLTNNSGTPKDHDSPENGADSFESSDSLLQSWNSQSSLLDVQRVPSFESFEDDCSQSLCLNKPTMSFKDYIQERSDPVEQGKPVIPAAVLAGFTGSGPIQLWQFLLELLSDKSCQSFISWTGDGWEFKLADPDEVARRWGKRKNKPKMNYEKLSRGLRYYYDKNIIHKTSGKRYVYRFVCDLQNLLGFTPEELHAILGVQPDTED
Summary of the method: as §1

SPI1 = SPI1 (Homo sapiens, UniProt P17947 1-270); conditions: protein: recombinant; tags: N-terminal GST; dsDNA, one strand shown
Summary of the method: as §1

ELK4 = biological target: T9, ELK4 (Homo sapiens, UniProt P28324-2 1-405); conditions: protein: recombinant; tags: N-terminal GST; dsDNA, one strand shown
T9 sequence: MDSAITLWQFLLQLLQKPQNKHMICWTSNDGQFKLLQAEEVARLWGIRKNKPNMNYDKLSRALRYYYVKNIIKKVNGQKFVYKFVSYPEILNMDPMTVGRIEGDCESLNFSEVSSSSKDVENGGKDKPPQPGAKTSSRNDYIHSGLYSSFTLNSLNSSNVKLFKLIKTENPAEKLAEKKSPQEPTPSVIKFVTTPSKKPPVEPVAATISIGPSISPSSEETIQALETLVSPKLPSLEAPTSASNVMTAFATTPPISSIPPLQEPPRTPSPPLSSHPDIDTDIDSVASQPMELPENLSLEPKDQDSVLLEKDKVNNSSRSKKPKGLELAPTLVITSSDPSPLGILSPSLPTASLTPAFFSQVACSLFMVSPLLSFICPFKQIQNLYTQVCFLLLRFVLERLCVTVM
Summary of the method: as §1

ETV3L = biological target: T10, ETV3L (Homo sapiens, UniProt Q6ZN32 1-361); conditions: protein: recombinant; tags: N-terminal GST; dsDNA, one strand shown
T10 sequence: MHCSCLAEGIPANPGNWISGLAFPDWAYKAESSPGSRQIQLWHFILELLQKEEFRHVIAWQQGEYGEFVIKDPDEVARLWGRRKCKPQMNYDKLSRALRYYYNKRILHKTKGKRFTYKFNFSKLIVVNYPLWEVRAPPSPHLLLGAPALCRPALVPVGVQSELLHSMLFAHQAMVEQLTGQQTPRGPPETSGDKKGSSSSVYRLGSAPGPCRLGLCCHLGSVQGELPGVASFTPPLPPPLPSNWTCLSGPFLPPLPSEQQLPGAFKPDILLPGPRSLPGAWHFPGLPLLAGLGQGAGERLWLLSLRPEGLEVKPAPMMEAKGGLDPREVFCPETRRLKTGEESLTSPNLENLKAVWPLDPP
Summary of the method: as §1

Sequence: GCCGAA
- binding signal (ELK1): 1 fold enrichment (6-mer frequency, TF over GST control)
- binding signal (GABPA): 1.02 fold enrichment (6-mer frequency, TF over GST control)
- binding signal (ELF1): 1.01 fold enrichment (6-mer frequency, TF over GST control)
- binding signal (EHF): 1.03 fold enrichment (6-mer frequency, TF over GST control)
- binding signal (SPIB): 1.02 fold enrichment (6-mer frequency, TF over GST control)
- binding signal (ELK3): 1.06 fold enrichment (6-mer frequency, TF over GST control)
- binding signal (HSF1): 1.14 fold enrichment (6-mer frequency, TF over GST control)
- binding signal (SPIC): 1.09 fold enrichment (6-mer frequency, TF over GST control)
- binding signal (ELF4): 1.06 fold enrichment (6-mer frequency, TF over GST control)
- binding signal (ELF3): 1.02 fold enrichment (6-mer frequency, TF over GST control)
- binding signal (ERF): 1.05 fold enrichment (6-mer frequency, TF over GST control)
- binding signal (ETS2): 1.04 fold enrichment (6-mer frequency, TF over GST control)

Sequence: ACAGAA
- binding signal (HSF1): 1.27 fold enrichment (6-mer frequency, TF over GST control)

Sequence: GAGAAT
- binding signal (HSF1): 1.44 fold enrichment (6-mer frequency, TF over GST control)

Sequence: TGAAAG
- binding signal (ELF1): 1.05 fold enrichment (6-mer frequency, TF over GST control)
- binding signal (SPI1): 1.05 fold enrichment (6-mer frequency, TF over GST control)
- binding signal (SPIB): 1.04 fold enrichment (6-mer frequency, TF over GST control)
- binding signal (HSF1): 1.08 fold enrichment (6-mer frequency, TF over GST control)
- binding signal (SPIC): 1.01 fold enrichment (6-mer frequency, TF over GST control)
- binding signal (ELF4): 1.01 fold enrichment (6-mer frequency, TF over GST control)
- binding signal (ELK4): 1.06 fold enrichment (6-mer frequency, TF over GST control)
- binding signal (ETV3L): 1.04 fold enrichment (6-mer frequency, TF over GST control)
- binding signal (ETS2): 1.01 fold enrichment (6-mer frequency, TF over GST control)
